PINK1 expr mod: PINK1 expression modulation; hit rate 0.2% among 410,000; AID 624263; PINK1 immunofluorescence, high-content cytometry, 24 h; Potency, µM (highest dose often 76.6 µM), without a hit: at the top dose activation (PINK1 increase), usual class: activators; active = well fitted activation curve with a large enough effect; inconclusive = small, poorly fitted or top-dose-only effect; cell line not stated here; note: % of control where 0% means no effect; nearly all actives have a fitted effect of over 65% in size
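Fluorescence from anti-PINK1 antibody, together with nuclear and cell stains, was scanned on a laser-scanning cytometer. Before staining, stable-line cells were incubated 24 hours with compounds at 5 concentrations; primary antibody 12 h at 10 degrees C.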
Vif-APOBEC3G blk: inhibitors of Vif-APOBEC3G interaction | Potency, µM (doses to about 46.1 µM), inactives show at the top dose activity, negative = active, hits mostly inhibitors | HeLa A3G-eYFP + Vif (tagged APOBEC3G with the HIV-1 protein that degrades it), YFP fluorescence, overnight | hit rate 0.076% among 410,000 | AID 602310; note: % is set by controls: 0 for no effect and ±100 for the full control effect; nearly all actives have a fitted effect of over 60% in size
Target sequence (Q9HC16 whole entry, looked up): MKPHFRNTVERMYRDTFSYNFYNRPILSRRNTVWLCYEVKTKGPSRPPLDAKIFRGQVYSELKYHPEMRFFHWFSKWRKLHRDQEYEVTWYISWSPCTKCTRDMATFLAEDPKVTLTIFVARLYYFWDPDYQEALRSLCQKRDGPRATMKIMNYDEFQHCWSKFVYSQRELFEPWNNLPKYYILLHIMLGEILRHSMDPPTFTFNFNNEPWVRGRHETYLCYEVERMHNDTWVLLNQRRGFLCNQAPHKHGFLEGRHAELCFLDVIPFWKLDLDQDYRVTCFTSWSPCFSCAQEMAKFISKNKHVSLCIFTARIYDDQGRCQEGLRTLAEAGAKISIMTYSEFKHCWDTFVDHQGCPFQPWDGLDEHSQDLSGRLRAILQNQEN
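Read-out is eYFP fluorescence (Ex 488/Em 500-530) from Vif-expressing HeLa A3G-eYFP cells; more signal means A3G escaped Vif-mediated degradation. Cells plated overnight, compound pinned in, incubated overnight at 37 deg C.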
Epigenetic reg: regulators of epigenetic silencing causing reporter derepression in mouse cells. murine LDR cells, GFP reporter derepression, 30 h. Potency, µM (highest dose often 53.9 µM), for the others: top-dose GFP activation, hits mostly activators. hit rate 0.2% among 280,000. AID 1865; note: % of control where 0% means no effect; nearly all actives have a fitted effect of over 60% in size
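In this reporter-derepression format, murine cells bearing a silenced integrated CMV-GFP locus incubate with test compound (30 h, 37 C), then are washed and imaged; fluorescent objects of 20–120 um count as induced cells.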
Vif-A3F inh: Vif-A3F binding inhibition; hit rate 0.2% among 390,000; Potency, µM (doses to about 46.1 µM), inactives show top-dose activity, negative = active; AID 602313; HeLa A3F-eYFP + Vif (tagged APOBEC3F with the HIV-1 protein that degrades it), YFP fluorescence increase; note: % of control where 0% means no effect; nearly all actives have a fitted effect of over 65% in size
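HeLa cells stably expressing Vif plus C-terminally eYFP-tagged A3F were seeded, incubated overnight at 37 deg C, dosed with compound, incubated overnight again at 37 deg C. Yellow fluorescence (Ex 488/Em 500-530) reported blocked Vif-mediated A3F-eYFP degradation.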
The depositor's hits bear a star; ? = inconclusive; nt = not tested or not shown; [ ] = another dose, or the depositor's remark. This is a sample that favours compounds with a hit; in the whole collection about 0.52% have one here. Unless noted, calls come from the whole dose curve; as a rule, active = well fitted curve in the direction sought with a large enough effect; inconclusive = small, poorly fitted or top-dose-only effect, or another doubt; inactive = no such curve, though single readings can be large; an effect the other way counts as inactive or inconclusive. Potency is the fitted concentration of half-maximal effect.

SMILES | PINK1 expr mod | Vif-APOBEC3G blk | Epigenetic reg | Vif-A3F inh
Cc1cc(N=Cc2c(O)n(-c3ccc4c(c3)OCO4)c(=O)c3ccccc23)ccn1 | -3% | ? | ? | 25µM*
CC(C)CC1=NN2C(=N)/C(=C\c3coc4ccccc4c3=O)C(=O)N=C2S1 | 7% | ? | -5% | ?
COc1ccc(F)c(CN2CCC3(CCC(CNC(=O)c4cc(C)nn4C)O3)CC2)c1 (stereo not given) | 1% | nt | nt | nt
CC(=O)Oc1c(-c2ccc(Br)o2)oc2ccccc2c1=O | 9% | -7% | nt | 13µM*
COc1cc(/C=C2/SC(=S)N(CC3CCCO3)C2=O)ccc1O (stereo not given) | 6% | 5% | 3% | 32µM*
OC1(c2cccnc2)CCN(Cc2ccc3c(c2)CN(Cc2cccc(F)c2F)CCO3)CC1 | -1% | nt | nt | nt
CC(=O)Nc1ccc(C2=NNC(=Nc3cccc(S(=O)(=O)N(C)C)c3)SC2)cc1 | ? | -9% | -3% | -21%
Cc1cnc(C)c(-c2cccc3c2OC(CNC(=O)C2(c4ccc(Cl)cc4)CC2)C3)n1 (stereo not given) | 0% | nt | nt | nt
CCOC(=O)N1CCN(Cc2ccc3c(c2)CN(C(=O)c2cc(-c4ccccc4)on2)CCO3)CC1 | 0% | nt | nt | nt
CCN(CC)c1ccc(N)cc1 | 14µM* | -13% | nt | -1%
Cc1ccc(CNC(=O)Cn2cc(C(=O)c3ccc(Cl)cc3)c(=O)c3ccc(C)nc32)cc1 | 0% | -17% | 6% | 13µM*
CC(C)(O)C#Cc1ccc(C(=O)NCCN2Cc3ccccc3OC(c3ccccc3F)C2)o1 (stereo not given) | -1% | nt | nt | nt
Cc1ncc2c(c1CNC(=O)c1ccc3c(c1)OCO3)CCN(C(=O)c1cn3ccccc3n1)C2 | 0% | nt | nt | nt
C/C(=N\Nc1ncc(Cl)cc1Cl)c1ccccn1 | 0% | 2% | 0.63µM* | ?
OCCCNCc1cc2cc3c(cc2nc1N1CCN(c2cccc(Cl)c2)CC1)OCO3 | -1% | nt | nt | nt
O=C(O)c1ccccc1/C=N/Nc1ccc(S(=O)(=O)N2CCOCC2)cc1[N+](=O)[O-] | -2% | 6.3µM* | 1% | 0%
COc1ccccc1N1C(=O)c2cccc3c(N(C)CCO)ccc(c23)C1=O | 1% | ? | nt | ?
Cc1sc2ccccc2[n+]1Cc1ccccc1 | nt | -2% | nt | nt
COc1ccc(C(C(=O)NC2CCCC2)N(C(=O)c2snc(-c3ccc(F)cc3)c2N)c2ccccc2)cc1 (stereo not given) | 13µM* | 1% | 0% | -4%
O=C(Nc1ccc(OC(F)F)cc1)c1nc(S(=O)(=O)Cc2ccccc2F)ncc1Cl | 0% | -8% | nt | nt
Cc1ccc(NC2=C(Cl)C(=O)OC2OC(=O)c2ccccc2)c(C)c1 (stereo not given) | -1% | 4% | 16µM* | -2%
O=C(c1ccccc1)C1C(=O)c2ccccc2C1=O | 24% | ? | ? | 35µM*
CCN(CC)Cc1c(O)ccc2c1O/C(=C\C=C\c1ccccc1)C2=O | 1% | -4% | -1% | ?
Cc1nc(N2CCOCC2)[nH]c(=O)c1CCC(C)C | -20%[38.3 µM] | -3% | -1% | -24%
O=C(Nc1ccc(OCC(F)(F)C(F)F)c(C(F)(F)F)c1)c1ccccc1O | 16µM* | -10% | -1% | -3%
SMILES | PINK1 expr mod | Vif-APOBEC3G blk | Epigenetic reg | Vif-A3F inh
CCN(CC)S(=O)(=O)c1cc([N+](=O)[O-])ccc1NNC(=O)Nc1ccc(Cl)c(Cl)c1 | 14µM* | 2% | -1% | 0%
O=C(Nc1ccccc1Cc1ccccc1)c1ccccc1NS(=O)(=O)c1ccc(Cl)s1 | 11µM* | 4% | -1% | -13%
Cc1cnc(C)c(-c2ccc(F)c3c2OC(CNC(=O)Cc2c(C)[nH]c4ccccc24)C3)n1 (stereo not given) | 0% | nt | nt | nt
CCOc1cc(S(=O)(=O)NCc2ccc(OC)cc2)c(OCC)cc1-n1cnnn1 | 5.6µM* | ? | 2% | 1%
Cc1ccc(CN2CCOc3ccc(CN4CCC(O)(c5cccnc5)CC4)cc3C2)cc1 | 1% | nt | nt | nt
Fc1ccc(CCNC(=S)Nc2ccc(F)c(Cl)c2)cc1 | 14µM* | 2% | 1% | -13%
CC(C)(C)n1ncc2c(=O)n(Cc3ccc(Cl)c(F)c3)cnc21 | nt | 1% | nt | nt
CCOc1ccc(C(=O)COC(=O)Cc2n[nH]c(=O)c3ccccc23)cc1 | 6% | 8.9µM* | nt | 8%
COC(=O)C1CCCCN1Cc1nc(N(C)C)c2ccccc2n1 (stereo not given) | -1% | nt | nt | nt
N#C/C(=C/c1ccc(N2CCCCCC2)o1)c1ccc(Cl)cc1 | 7.9µM* | ? | 7.1µM* | ?
COc1ccc(C(C(=O)NC2CCCC2)N(C(=O)c2snc(-c3ccc(F)cc3)c2N)c2ccc(F)cc2)cc1 (stereo not given) | 16µM* | -5% | 0% | 5%
COc1cc(Br)c(/C=C(\C#N)c2nc3ccccc3[nH]2)cc1OC | 3% | -23% | 6% | 25µM*
CN(C)c1cc[n+](CC(=O)c2ccc(-c3ccccc3)cc2)cc1 | 25µM* | 2% | -3% | -8%
CO[C@H]1[C@H](NC(=O)c2ccsc2)c2ccccc2C12CCN(Cc1cc(Cl)ccc1O)CC2 | 0% | nt | nt | nt
CN(C)c1ccc(/C=C/c2sc3ccccc3[n+]2Cc2ccccc2)cc1 | 40µM* | -7% | nt | nt
CCCCC(=O)N/N=C/c1ccc(-c2ccc([N+](=O)[O-])cc2)o1 | 8% | -3% | -1% | -2%
COc1cccc2ccc(CN3CCC4(CC3)c3ccccc3[C@@H](NC(=O)c3ccccc3)[C@@H]4O)nc12 | 0% | nt | nt | nt
Cc1ccccc1NCC(=O)N=Nc1c(O)[nH]c2ccc([N+](=O)[O-])cc12 | 2% | 5µM* | 1% | ?
COc1cc([C@@H]2[C@H]3CNCC=C3C(C#N)=C(N)C2(C#N)C#N)ccc1OC(C)C | 5% | ? | ? | ?
CC(OC(=O)c1cc(Br)ccc1O)C(=O)Nc1ccc(S(=O)(=O)N2CCCC2)cc1 (stereo not given) | 16µM* | -3% | nt | 1%
O=C(C[n+]1cc(Br)cc2ccccc21)c1ccccc1 | 40µM* | ? | nt | ?
CCc1cc(C(=O)NCC2Cc3cccc(-c4ccc(C(=O)OC)cn4)c3O2)no1 (stereo not given) | 1% | nt | nt | nt
O=C(NCc1nnc2n1CCN(Cc1cc3c(cc1Cl)OCO3)CC2)C1CCOC1 (stereo not given) | 0% | nt | nt | nt
CCOC(=O)c1ccc(NC(=O)Cn2nc(SC)c(S(=O)(=O)c3ccc(Cl)cc3)c2N)cc1 | 18µM* | -4% | -2% | 1%
